# Measured values taken from PMC11006913.
# Changes are numbered by the printed parent chain.
# How the values were obtained:
# Assay in all cases: PBM; 200 nM protein, PBS
# Conditions in all cases: dsDNA, one strand shown
# [1] = molecular target: NKX3-2 (Homo sapiens, UniProt P78367 192-278, P234S)
# [2] = molecular target: NKX3-2 (Homo sapiens, UniProt P78367 192-278)
# [3] = molecular target: T1, NKX2-6 (Homo sapiens, UniProt A6NCS4 118-204)
# T1 sequence: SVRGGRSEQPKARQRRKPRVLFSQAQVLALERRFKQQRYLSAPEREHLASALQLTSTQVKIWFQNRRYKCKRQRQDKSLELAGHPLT
# [4] = molecular target: T2, NKX2-6 (Homo sapiens, UniProt A6NCS4 118-204, R150C)
# T2 sequence: T1 sequence with R33C
# [5] = molecular target: T3, SIX6 (Homo sapiens, UniProt O95475 114-200, L167I)
# T3 sequence: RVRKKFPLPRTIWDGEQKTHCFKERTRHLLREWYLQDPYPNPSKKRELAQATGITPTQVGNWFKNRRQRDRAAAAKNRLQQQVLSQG
# [6] = molecular target: T4, SIX6 (Homo sapiens, UniProt O95475 114-200, L143V)
# T4 sequence: T3 sequence with L30V, I54L
# [7] = molecular target: T5, SIX6 (Homo sapiens, UniProt O95475 114-200, T165P)
# T5 sequence: T3 sequence with T52P, I54L
# [8] = molecular target: T6, SIX6 (Homo sapiens, UniProt O95475 114-200, L167M)
# T6 sequence: T3 sequence with I54M
# [9] = molecular target: T7, SIX6 (Homo sapiens, UniProt O95475 114-200, L143M)
# T7 sequence: T3 sequence with L30M, I54L
# [10] = molecular target: T8, SIX6 (Homo sapiens, UniProt O95475 114-200, L143I)
# T8 sequence: T3 sequence with L30I, I54L
# [11] = molecular target: T9, SIX6 (Homo sapiens, UniProt O95475 114-200, T165G)
# T9 sequence: T3 sequence with T52G, I54L
# [12] = molecular target: T10, SIX6 (Homo sapiens, UniProt O95475 114-200, T139Q)
# T10 sequence: T3 sequence with T26Q, I54L
# [13] = molecular target: T11, SIX6 (Homo sapiens, UniProt O95475 114-200, T165A)
# T11 sequence: T3 sequence with T52A, I54L
# [14] = molecular target: T12, SIX6 (Homo sapiens, UniProt O95475 114-200, L167V)
# T12 sequence: T3 sequence with I54V
# [15] = molecular target: T13, SIX6 (Homo sapiens, UniProt O95475 114-200)
# T13 sequence: T3 sequence with I54L
# [16] = molecular target: T14, SIX6 (Homo sapiens, UniProt O95475 114-200, T165I)
# T14 sequence: T3 sequence with T52I, I54L
# [17] = molecular target: HOXC10 (Homo sapiens, UniProt Q9NYD6 254-340, K271E)
# Sequence of HOXC10 (Homo sapiens, UniProt Q9NYD6 254-340, K271E) (Q9NYD6 254-340 K271E): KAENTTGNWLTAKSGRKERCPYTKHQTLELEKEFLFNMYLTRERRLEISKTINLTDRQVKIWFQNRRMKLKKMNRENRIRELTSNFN
# [18] = molecular target: HOXD13 (Homo sapiens, UniProt P35453 263-343)
# Sequence of HOXD13 (Homo sapiens, UniProt P35453 263-343) (P35453 263-343): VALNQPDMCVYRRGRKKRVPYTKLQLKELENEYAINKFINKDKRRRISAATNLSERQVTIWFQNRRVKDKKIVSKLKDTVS
# [19] = molecular target: HOXD13 (Homo sapiens, UniProt P35453 263-343, T313A)
# Sequence of HOXD13 (Homo sapiens, UniProt P35453 263-343, T313A) (P35453 263-343 T313A): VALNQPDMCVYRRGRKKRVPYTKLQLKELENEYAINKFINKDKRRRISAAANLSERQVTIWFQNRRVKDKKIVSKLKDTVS
# [20] = molecular target: HOXC10 (Homo sapiens, UniProt Q9NYD6 254-340)
# Sequence of HOXC10 (Homo sapiens, UniProt Q9NYD6 254-340) (Q9NYD6 254-340): as the sequence (Q9NYD6 254-340 K271E) above, with E18K counted along it
# Sequence of NKX3-2 (Homo sapiens, UniProt P78367 192-278) (P78367 192-278): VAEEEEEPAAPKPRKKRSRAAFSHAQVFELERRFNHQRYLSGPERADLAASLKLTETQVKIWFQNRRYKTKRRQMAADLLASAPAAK
# Sequence of NKX3-2 (Homo sapiens, UniProt P78367 192-278, P234S) (P78367 192-278 P234S): as the sequence (P78367 192-278) above, with P43S counted along it
sequence,measurement,setting,value
CTTGCGGC,binding signal,[1],"10.7 upbm affinity estimate (log intensity, higher = more binding, comparable within an allelic series)"
same,binding signal,[2],"10.6 upbm affinity estimate (log intensity, higher = more binding, comparable within an allelic series)"
AATTAGTG,binding signal,[3],"11.9 upbm affinity estimate (log intensity, higher = more binding, comparable within an allelic series)"
CCGAGCGG,binding signal,[4],"9.43 upbm affinity estimate (log intensity, higher = more binding, comparable within an allelic series)"
CCCAGGCG,binding signal,[1],"10.6 upbm affinity estimate (log intensity, higher = more binding, comparable within an allelic series)"
same,binding signal,[2],"10.6 upbm affinity estimate (log intensity, higher = more binding, comparable within an allelic series)"
GGAGCGCA,binding signal,[5],"8.88 upbm affinity estimate (log intensity, higher = more binding, comparable within an allelic series)"
same,binding signal,[6],"8.9 upbm affinity estimate (log intensity, higher = more binding, comparable within an allelic series)"
same,binding signal,[7],"8.9 upbm affinity estimate (log intensity, higher = more binding, comparable within an allelic series)"
same,binding signal,[8],"8.87 upbm affinity estimate (log intensity, higher = more binding, comparable within an allelic series)"
same,binding signal,[9],"8.97 upbm affinity estimate (log intensity, higher = more binding, comparable within an allelic series)"
same,binding signal,[10],"8.85 upbm affinity estimate (log intensity, higher = more binding, comparable within an allelic series)"
same,binding signal,[11],"8.87 upbm affinity estimate (log intensity, higher = more binding, comparable within an allelic series)"
same,binding signal,[12],"8.78 upbm affinity estimate (log intensity, higher = more binding, comparable within an allelic series)"
same,binding signal,[13],"8.96 upbm affinity estimate (log intensity, higher = more binding, comparable within an allelic series)"
same,binding signal,[14],"8.93 upbm affinity estimate (log intensity, higher = more binding, comparable within an allelic series)"
same,binding signal,[15],"8.87 upbm affinity estimate (log intensity, higher = more binding, comparable within an allelic series)"
same,binding signal,[16],"8.91 upbm affinity estimate (log intensity, higher = more binding, comparable within an allelic series)"
AATTAAAT,binding signal,[17],"11.9 upbm affinity estimate (log intensity, higher = more binding, comparable within an allelic series)"
CGCGTAGC,binding signal,[5],"9.05 upbm affinity estimate (log intensity, higher = more binding, comparable within an allelic series)"
same,binding signal,[6],"8.9 upbm affinity estimate (log intensity, higher = more binding, comparable within an allelic series)"
same,binding signal,[7],"9.03 upbm affinity estimate (log intensity, higher = more binding, comparable within an allelic series)"
same,binding signal,[8],"8.94 upbm affinity estimate (log intensity, higher = more binding, comparable within an allelic series)"
same,binding signal,[9],"8.94 upbm affinity estimate (log intensity, higher = more binding, comparable within an allelic series)"
same,binding signal,[10],"8.99 upbm affinity estimate (log intensity, higher = more binding, comparable within an allelic series)"
same,binding signal,[11],"9.13 upbm affinity estimate (log intensity, higher = more binding, comparable within an allelic series)"
same,binding signal,[12],"9.19 upbm affinity estimate (log intensity, higher = more binding, comparable within an allelic series)"
same,binding signal,[13],"9.02 upbm affinity estimate (log intensity, higher = more binding, comparable within an allelic series)"
same,binding signal,[14],"8.99 upbm affinity estimate (log intensity, higher = more binding, comparable within an allelic series)"
same,binding signal,[15],"9 upbm affinity estimate (log intensity, higher = more binding, comparable within an allelic series)"
same,binding signal,[16],"8.98 upbm affinity estimate (log intensity, higher = more binding, comparable within an allelic series)"
CCGTAGGC,binding signal,[1],"10.5 upbm affinity estimate (log intensity, higher = more binding, comparable within an allelic series)"
same,binding signal,[2],"10.4 upbm affinity estimate (log intensity, higher = more binding, comparable within an allelic series)"
GCCCCCCA,binding signal,[18],"9.22 upbm affinity estimate (log intensity, higher = more binding, comparable within an allelic series)"
same,binding signal,[19],"9.24 upbm affinity estimate (log intensity, higher = more binding, comparable within an allelic series)"
CCAGCGCA,binding signal,[20],"10 upbm affinity estimate (log intensity, higher = more binding, comparable within an allelic series)"
same,binding signal,[17],"10 upbm affinity estimate (log intensity, higher = more binding, comparable within an allelic series)"
CAGCCAGG,binding signal,[5],"9.07 upbm affinity estimate (log intensity, higher = more binding, comparable within an allelic series)"
same,binding signal,[6],"8.86 upbm affinity estimate (log intensity, higher = more binding, comparable within an allelic series)"
same,binding signal,[7],"8.91 upbm affinity estimate (log intensity, higher = more binding, comparable within an allelic series)"
same,binding signal,[8],"9.02 upbm affinity estimate (log intensity, higher = more binding, comparable within an allelic series)"
same,binding signal,[9],"9.06 upbm affinity estimate (log intensity, higher = more binding, comparable within an allelic series)"
same,binding signal,[10],"9.03 upbm affinity estimate (log intensity, higher = more binding, comparable within an allelic series)"
same,binding signal,[11],"9.14 upbm affinity estimate (log intensity, higher = more binding, comparable within an allelic series)"
same,binding signal,[12],"9.1 upbm affinity estimate (log intensity, higher = more binding, comparable within an allelic series)"
same,binding signal,[13],"9.02 upbm affinity estimate (log intensity, higher = more binding, comparable within an allelic series)"
same,binding signal,[14],"9.01 upbm affinity estimate (log intensity, higher = more binding, comparable within an allelic series)"
same,binding signal,[15],"9.07 upbm affinity estimate (log intensity, higher = more binding, comparable within an allelic series)"
same,binding signal,[16],"8.99 upbm affinity estimate (log intensity, higher = more binding, comparable within an allelic series)"
CAGGCGCC,binding signal,[5],"8.87 upbm affinity estimate (log intensity, higher = more binding, comparable within an allelic series)"
same,binding signal,[6],"8.82 upbm affinity estimate (log intensity, higher = more binding, comparable within an allelic series)"
same,binding signal,[7],"8.98 upbm affinity estimate (log intensity, higher = more binding, comparable within an allelic series)"
same,binding signal,[8],"8.93 upbm affinity estimate (log intensity, higher = more binding, comparable within an allelic series)"
same,binding signal,[9],"8.82 upbm affinity estimate (log intensity, higher = more binding, comparable within an allelic series)"
same,binding signal,[10],"8.87 upbm affinity estimate (log intensity, higher = more binding, comparable within an allelic series)"
same,binding signal,[11],"8.8 upbm affinity estimate (log intensity, higher = more binding, comparable within an allelic series)"
same,binding signal,[12],"8.84 upbm affinity estimate (log intensity, higher = more binding, comparable within an allelic series)"
same,binding signal,[13],"8.89 upbm affinity estimate (log intensity, higher = more binding, comparable within an allelic series)"
same,binding signal,[14],"8.89 upbm affinity estimate (log intensity, higher = more binding, comparable within an allelic series)"
same,binding signal,[15],"8.81 upbm affinity estimate (log intensity, higher = more binding, comparable within an allelic series)"
same,binding signal,[16],"8.87 upbm affinity estimate (log intensity, higher = more binding, comparable within an allelic series)"
